Composite z-score data for 29 compounds are collected here from PubChem BioAssay.

This test deals with Noggin (protein binding on small-molecule microarray). The test can be described thus: Noggin binders on small-molecule microarray, primary screen, biochemical, 635/667 nm fluorescence (AID 1095).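 Note: score merges 667 nm feature fluorescence with signal to noise over triplicate slides.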 The following applies: 635 nm fluorescence, higher = more signal.
Compound `C=CC[C@H](O)c1ccc(O)c(F)c1` showed a composite z-score of -0.529.

`COc1ccc(CCNC(=O)[C@@H]2c3ccccc3C(=O)N(C(C)C)[C@H]2c2ccc(CO)cc2)cc1` showed a composite z-score of -1.3.

In turn, `COC(=O)[C@@]1(Cc2ccc(F)cc2)[C@H]2c3cc(C(=O)N(C)C)n(CCF)c3C[C@H]2CN1C(=O)c1ccccc1` registered a composite z-score of 0.104.

With `Cc1ccc(N2C(=O)c3ccccc3[C@@H](C(=O)NCCN3CCOCC3)[C@@H]2c2ccc(CO)cc2)nc1`, the composite z-score was 0.0453.

As to `O=C/C=C/c1ccc(-c2ccccc2)cc1`, the composite z-score was -0.339.

For `CC[C@@H](O[Si](C#C[Si](C(C)C)(C(C)C)C(C)C)(C(C)C)C(C)C)c1cn([C@H](C)c2ccccc2)nn1`, the composite z-score was 0.391.

`CCOC(=O)C1=CCC(c2cccn2C(=O)OC(C)(C)C)N(S(=O)(=O)c2ccc(C)cc2)C1` (centres undefined) displayed a composite z-score of 0.205.

`CC[C@@H]1C=C(C(=O)O)[C@H](c2cccc(Cl)c2)N1S(=O)(=O)c1ccc(C)cc1` yielded a composite z-score of -0.791.

`O=C1O[C@H](c2ccccc2)[C@H](c2ccccc2)N2[C@H]1[C@@H](C(=O)O)[C@]1(C(=O)Nc3ccccc31)[C@H]2c1ccc(OCCO)cc1` gave a composite z-score of 0.286.

As to `COc1ccc(NN2C(C(O)c3ccc(F)cc3)C=CC3C(=O)N(C4CCCCC4)C(=O)C32)cc1` (centres undefined), the composite z-score stood at 0.169.

For `C=CCNC(=O)[C@@H]1[C@H]2C(=O)O[C@H](c3ccccc3)[C@H](c3ccccc3)N2[C@H](c2ccc(OCCO)cc2)[C@@]12C(=O)Nc1ccc(C#CCNC(N)=O)cc12`, the composite z-score turned out to be 0.216.

Regarding `CCCCN1CC=CC23O[C@@H]4C=CCCOC(=O)C4[C@H]2C(=O)N(CCO)[C@@H]3C1=O` (some centres undefined), the composite z-score is 0.132.

`CN1C(=O)C2C=CC(C(O)c3ccc([N+](=O)[O-])cc3)N(Nc3ccccc3)C2C1=O` (centres undefined): the composite z-score was -0.0487.

On to `CC(C)[Si]1(C(C)C)OCc2cc(-c3ccc(-c4ccc(Cl)c(Cl)c4)o3)nc(-c3ccc(Oc4ccccc4)cc3)c21`, for which the composite z-score was -1.78.

`C=C1C(=O)C=C2CN(C(=O)c3ccccc3)[C@@](Cc3ccc(F)cc3)(C(=O)OC)[C@@H]12` returned a composite z-score of 0.0319.

In the case of `CN(C)C(=O)[C@]1(CCS(=O)(=O)c2ccccc2)N=C(c2ccc(OCCCO)cc2)O[C@@H]1c1ccccc1CN=[N+]=[N-]`, the composite z-score turned out to be 0.136.

On to `CN1C2C=C(c3ccc(CO)cc3)C(C3C(=O)N(C(N)=O)C(=O)C32)C1C1CC1` (centres undefined), for which the composite z-score was -0.4.

Compound `CCCNC(=O)[C@@]1(Sc2ccc(C)cc2)CC(=O)N(Cc2cc(C(F)(F)F)cc(C(F)(F)F)c2)[C@@H]1c1ccc(CO)cc1` showed a composite z-score of -1.13.

For the compound `COCCOC(=O)N1C(=O)[C@@]2(c3cc(C#CC4(O)CCCCCC4)ccc31)[C@H](C(N)=O)[C@H]1C(=O)O[C@H](c3ccccc3)[C@H](c3ccccc3)N1[C@@H]2c1ccc(OCCO)cc1`, the composite z-score was determined as 1.2.

`CC(C)C[C@@H]1NC(=O)[C@@H]2C[C@H](C(=O)NCCCCCNC(=O)CS)[C@H](c3ccc(O)cc3)N2C1=O` came in with a composite z-score of 0.73.

The compound `Cc1ccc(S(=O)(=O)N2[C@@H](c3ccccc3)C(C(=O)O)=CC[C@H]2c2ccc(F)cc2)cc1` had a composite z-score of -0.0184.

For `CCCCCN1CC=CC23O[C@@H]4/C=C\CCCOC(=O)C4[C@H]2C(=O)N(CCO)[C@@H]3C1=O` (some centres undefined), the composite z-score was 0.486.

Turning to `C=C(C(=O)CC[C@@H](OC(=O)c1cccnc1)c1cccc(OCCO)c1)C(C)C`, the composite z-score was 0.597.

As to `O=C1C2C=CC(C(O)C3CC=CCC3)N(Nc3ccc([N+](=O)[O-])cc3)C2C(=O)N1c1ccccc1` (centres undefined), the composite z-score was determined as 0.7.

Compound `CCCCC(=C=CC[C@@H](O)c1ccccc1OCCO)C[C@@H](O)c1ccccn1` returned a composite z-score of 0.191.

Compound `COC(=O)[C@]1(Cc2ccccc2CN=[N+]=[N-])N=C(c2ccc(OCCCO)cc2)O[C@@H]1c1ccccc1N=[N+]=[N-]` yielded a composite z-score of 0.398.

As for `COCCOC(=O)N1C(=O)[C@@]2(c3cc(C#CC4=CCCCC4)ccc31)[C@H](c1ccc(O)cc1)N1[C@H](c3ccccc3)[C@H](c3ccccc3)OC(=O)[C@H]1[C@@H]2C(=O)N1CCc2cc(OC)c(OC)cc2C1`, the composite z-score turned out to be 0.286.

Turning to `O=C(c1ccccc1)N1Cc2ccccc2C[C@@]2(N=C(c3ccc(OCCCO)cc3)O[C@H]2c2ccccc2)C1=O`, the composite z-score turned out to be 1.73.

In the case of `C=CC[C@]1(C(=O)NCCN2CCOCC2)N=C(c2ccc(OCCCO)cc2)O[C@H]1c1ccccc1`, the composite z-score turned out to be 0.816.
